# Compounds without any hit were thinned out: in the full panel of roughly 83,000, 20% have a hit.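 Treatment: one concentration, 48 hours, 96-well format. Scoring: percent growth, with anything below 10 considered active.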 A number with no mark means an inactive call. Active and inactive are the calls of the source.
# Tested on: HCT-15 colon
# Assay: NCI-60 one-dose screen, 48 h (100 = growth as untreated, 0 = no growth, -100 = all killed)
# Settings: 10 µM
# Protocol: Growth inhibition of the HCT-15 human tumor cell line is measured as a screen for anti-cancer activity. Cells are grown in 96 well plates and exposed to the test compound for 48 hours. Compounds are tested at a single concentration, which is 10^-5 M for most compounds. The reported endpoint is percent growth (GI% or GIPRCNT), where numbers from 0 - 100% represent growth inhibition, and numbers from -100% - 0 represent cell death. For example, a value of 40 represents 60% growth inhibition. A value of 0 means no net growth occurred over the course of the experiment. A value of -40 indicates 40% of cells at the beginning of the experiment died by the end of the experiment. A value of -100 means all cells are dead at the end of the experiment.
# NCI-60 Human Tumor Cell Lines Screen was performed using the standard one-dose NCI protocol, which is described in more detail at https://dtp.cancer.gov/discovery_development/nci-60/default.htm.
# Compounds with GIPRCNT values below 10 were considered active. Activity score was based on GIPRCNT using the following formula: […]
# Score is 0 for GIPRCNT values of 100 or above, 50 for GIPRCNT values of 0, and 100 for GIPRCNT values of -100.
row,Structure (SMILES),growth
1,CC1CCCC(C(=O)O)C1C(=O)O (stereo not given),102%
2,Cc1ccc(C(=O)C2C(=O)C3CCC2C3)cc1 (stereo not given),106%
3,C/C(=N\O)c1ccc(NC(=O)CSc2nnc(-c3ccccc3)n2-c2ccccc2)cc1,97.5%
4,CCOC(=O)c1cc(C(=O)c2ccc(Cl)cc2)n2ccc(-c3cc[n+](CC(=O)c4ccc(OC)cc4)cc3)cc12,75.5%
5,CCCCC/C=C/C/C=C/CCCCCCCC1=NC(C)(C)CN1C(C)C,-3.26% (active)
6,Cc1ccc(/C=C/C(=O)C(=O)/C=C/c2ccc(C)cc2)cc1,95.5%
7,COc1ccc(Nc2cnc3cc(NS(=O)(=O)c4ccc(C)cc4)ccc3n2)cc1,59.8%
8,COc1nc2c(c(=O)n1C)CN(c1ccccc1)C(=O)C(C)N2 (stereo not given),101%
9,COc1ccc(C(=O)N/N=C/c2cc(C(F)(F)F)ccc2Cl)cc1,73.2%
10,CS(=O)(=O)c1nccc(-c2c(-c3cccc(OCc4ccccc4)c3)nc3sccn23)n1,49.4%
11,COc1ccc2c(c1)OC(N)=C(C#N)C2c1cc(OC)c(OC)c(OC)c1 (stereo not given),14.2%
12,COc1cc(/C=C/c2cc(/C=C/c3ccc(O)c(OC)c3)nc(N)n2)ccc1O,29.5%
13,NC1=NC(c2ccccc2)C2=C(N1)/C(=C/c1ccccc1)CCC2 (stereo not given),84.9%
14,Cc1ccc(Cl)cc1NC(=O)CCl,67.2%
15,COc1cc(-c2nc3ccccc3o2)cc(CN2CCCCC2)c1O,41.4%
16,Cc1c(Cl)cccc1NC(=O)CN1CCOCC1,99%
17,CCN1C(=O)CC(SC2CC(=O)N(CC)C2=O)C1=O (stereo not given),105%
18,COc1cc(-c2nn(-c3cccc(NC(=O)CN4CCOCC4)c3)cc2-c2cccnc2)ccc1Cl,66.7%
19,C=CCn1c(SCC(=O)Nc2ccc(C(=O)/C=C/c3ccc(OC)cc3)cc2)nnc1-c1ccc(OC)c(OC)c1,83.8%
20,COc1cc2ncnc(NC3CCC(O)CC3)c2cc1OC (stereo not given),101%

row,Structure (SMILES),growth
1,COc1ccc(/C=C2\CCCC3=C2NC(N)=NC3c2ccc(OC)cc2)cc1 (stereo not given),92.9%
2,Oc1cccc(-c2nc3sccn3c2-c2ccncn2)c1,93.2%
3,CC(C1=C(CN(C(=O)Cc2cn(-c3ccccc3)nc2-c2ccc(Cl)cc2)C(C)C)Cc2ccccc21)c1ccccn1 (stereo not given),54.2%
4,Cc1ccc(N=Nc2ccccc2)cc1,99.5%
5,CN(C)CCCSc1ccccc1NC1=C(Cl)C(=O)C(Nc2ccccc2SCCCN(C)C)=C(Cl)C1=O,72.1%
6,C=CCSC(CC)(CC)C(=O)NC,101%
7,O=C(NCCNC(=O)c1ccc(F)cc1)Nc1ccc(-n2cc(-c3ccncc3)c(-c3ccc(Cl)c(O)c3)n2)cc1,19.5%
8,C=C(C)[C@@H]1CC[C@]2(COCCC#N)CC[C@]3(C)[C@H](CC[C@@H]4[C@@]5(C)Cc6c([nH]c7ccccc67)C(C)(C)[C@@H]5CC[C@]43C)[C@@H]12,102%
9,COc1ccc(-c2n[nH]nc2-c2cc(OC)c(OC)c(OC)c2)cc1,25.8%
10,Nc1c(Br)cc(Br)c2c1[nH]c(=O)c1ccccc12,75.2%
11,CCCCN(CCCC)C(=O)[C@H](CC)[C@@H]1CC[C@@H](C)[C@@H]([C@H](C)[C@@H](O)[C@@H](C)C(=O)[C@H](CC)C2O[C@]3(C=CC(=O)[C@]4(CC[C@@](C)([C@H]5CC[C@](O)(CC)[C@H](C)O5)O4)O3)[C@H](C)C[C@@H]2C)O1 (stereo not given in full),54%
12,CN(C)c1nc(N)c2nccnc2n1,120%
13,CC(C)Cc1ccc([C@H](C)C(=O)O)cc1,97%
14,COc1cc(-c2nn(-c3cccc(NC(=O)NCCNC(=O)c4cccc(C(F)(F)F)c4)c3)cc2-c2ccncc2)ccc1Cl,53.2%
15,O=C1c2ccccc2C(=O)c2c1ccc(C(Br)Br)c2Cl,44%
16,COc1ccc(-c2nn(-c3cccc(Cl)c3)cc2-c2cc(-c3cccs3)[nH]c(=S)n2)cc1,45.7%
17,CNC(=O)c1c(I)c(NC(C)=O)c(I)c(C(=O)O)c1I,105%
18,COc1cccc(-c2nc3sccn3c2-c2cccc(S(C)(=O)=O)c2)c1,95.3%
19,CCCCCOC(=O)Nc1nc(=O)n(C2O[C@H](C)[C@@H](O)[C@H]2O)cc1F (stereo not given in full),101%
20,COc1cccc(N=Nc2cccc(OC)c2)c1,91.1%
